Dicer processing: inhibitors of human Dicer processing of pre-microRNA. cat-ELCCA pre-miR-21 Dicer processing, chemiluminescence; active compounds read high. z-score at 25 µM. 47,000 tested, 6% active. AID 1347074; in the data active = z-score above about 3, passing the limit was not always enough;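 note: higher signal means more uncleaved substrate so more Dicer inhibition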
Large screens that a line does not name were inactive. The sample as a whole holds a higher share of hits than the screen did.

CCOC(=O)c1sc2nc(C)cc(C)c2c1NC(=O)Nc1cccc(Cl)c1	none
COc1ccccc1/C=C/c1nc2ccccc2n1C	none
COCCOC(=O)C1=C(C)NC2=C(C(=O)CCC2)C1c1ccc(C(=O)OC)cc1 (centres undefined)	none
CCCCc1c(C)nc2ccccc2c1SCCC(=O)O	Dicer processing 3.66
O=C(O)C1CCCCC1C(=O)N1CCN(c2ccc(F)cc2)CC1 (centres undefined)	none
CCc1nc2c(=O)n(C)c3c(c(=O)n(C)c(=O)n3C)c2o1	none
Cn1c(=O)c2c(nc(Sc3nnc(N)s3)n2C)n(C)c1=O	Dicer processing 3.1
Cn1c(=O)c2c(nc(SCc3ccc(F)cc3)n2C)n(C)c1=O	none
Cc1[nH]c(-c2ccccn2)nc(=S)c1Cl	none
O=C(Nc1nccs1)C1COc2ccccc2O1 (centres undefined)	none
Cc1c(CCN2CCOCC2)c(N2CCOCC2)n2c(nc3ccccc32)c1C#N	none
COc1cc(C2Oc3ccccc3C3CC(c4ccccc4O)=NN32)ccc1O (centres undefined)	Dicer processing 11
Cc1cc(=O)n(-c2ccc(Cl)c(Cl)c2)[nH]1	none
O=C(NCCNc1ncc(C(F)(F)F)cc1Cl)C(F)(F)Sc1ccccc1	Dicer processing 5
C=CCN1C(=O)C(O)(CC(=O)c2ccc(C)s2)c2cc(Br)ccc21 (centres undefined)	none
CCCCOC(=O)C(C)Oc1ccc2c(=O)c(Oc3ccccc3Br)coc2c1 (centres undefined)	none
CC(C)(C)OCC(CO)NC(=O)OCC1c2ccccc2-c2ccccc21 (centres undefined)	none
O=C(CN1c2cccc3cccc(c23)S1(=O)=O)Nc1ccc(F)cc1F	none
CN1CCc2c(sc3[nH]c(=S)n(-c4ccccc4)c(=O)c23)C1	none
O=C1C2C3c4ccccc4C(C(=O)O)(c4ccccc43)C2C(=O)N1c1ccc(Br)cc1 (centres undefined)	none
Cc1ccnc(NS(=O)(=O)c2ccc(N3C(=O)C4CCCCC4C3=O)cc2)n1 (centres undefined)	Dicer processing 8.1
CCOC(=O)NC(=S)NNC(=O)c1cccnc1	none
CCOC(=O)C(NC(C)=O)(Nc1ccc(C)cc1C)C(F)(F)F (centres undefined)	none
COC(=O)c1cnc(NNS(=O)(=O)c2ccccc2)nc1C(F)(F)F	none
COc1cc(CN2CCN(Cc3cccc4ccccc34)CC2)cc(OC)c1	Dicer processing 3.66
CN(C)c1ccnc2sc3c(N(CCO)CCO)ncnc3c12	Dicer processing 3.3
CCCOC(=O)C1=C(C)NC2=C(C(=O)CC(C)(C)C2)C1c1ccc(Cl)cc1 (centres undefined)	none
Cc1c(S(=O)(=O)c2ccc(Cl)cc2)csc1C(=O)Nc1ccc(N2CCOCC2)c(Cl)c1	none
COC(=O)C1=C(C)NC2=C(C(=O)CC(C)(C)C2)C1c1cccc(F)c1 (centres undefined)	none
O=C(c1ccncc1)N(c1cc2sc(=O)oc2c2ccccc12)S(=O)(=O)c1cccs1	none
COc1cccc2c1OC1(N3CCOCC3)CCCCC1C2C[N+](=O)[O-] (centres undefined)	Dicer processing 3.6
Nc1ccc(Sc2nc3ccccc3s2)cc1	Dicer processing 5.2
Cc1ccc(-c2nnc3n2N=C(c2c[nH]c4ccccc24)CS3)cc1	none
N#C/C(=C(/Oc1ccc(Cl)cc1Cl)C(F)(F)F)c1ccccc1	none
COC(=O)CSc1ncccc1C(=O)OC	none
Cc1nn(C)c(C)c1NC(=O)CCSc1nc(-c2ccco2)cc(C(F)(F)F)n1	Dicer processing 3.04
COc1ccc(NC(=O)C(C)Oc2ccc(Oc3ccc(C(F)(F)F)cc3)cc2)cc1 (centres undefined)	none
COc1ccc(C2Nn3c(nnc3-c3ccccc3)SC2C(=O)NCC2CCCO2)cc1Cl (centres undefined)	Dicer processing 6.6
Cc1ccc(Cn2c(-c3nonc3N)nc3ccccc32)cc1	none
CC12N=NCC1C(=O)N(c1ccccc1F)C2=O (centres undefined)	none
Cc1cc2n(n1)C(c1ccc(O)c(O)c1)Nc1ccccc1-2 (centres undefined)	Dicer processing 6.6
O=C(c1ccncc1)N(c1ccc2oc(=O)sc2c1)S(=O)(=O)c1cccc2cccnc12	Dicer processing 3.7
CC(=O)Nc1ccc(NC(=O)CCC(=O)O)cc1	none
Nc1nnc(SCC(=O)Nc2ccc(F)c(F)c2F)s1	none
NC(=S)COc1cc(Cl)cc(Cl)c1	none
Cc1[nH]n(-c2ccccc2)c(=O)c1N=Nc1c(C)n(C)n(-c2ccccc2)c1=O	none
CC(=O)Nc1ccc(S(=O)(=O)Oc2ccccc2N2CCCCC2)cc1	none
CCOC(=O)c1[nH]c(C)c(C(C)=O)c1C	none
CN(C)c1c(F)cc(C(=O)Nc2cc(C(F)(F)F)cc(C(F)(F)F)c2)cc1F	none
Cc1onc(-c2ccccc2)c1CSc1n[nH]c(=O)n1Cc1ccco1	none
CCC(C(=O)NNC(=O)c1ccccc1N)c1ccccc1 (centres undefined)	none
O=C(CC(Sc1ccc(C(F)(F)F)cn1)C(=O)O)c1ccc(Br)cc1 (centres undefined)	none
O=C(Oc1ccc2occ([N+](=O)[O-])c2c1)c1ccc(C(F)(F)F)cc1	Dicer processing 4.7
CC(=O)n1nccc1-c1cc(-c2ccccc2)no1	none
O=C(c1nn2c(c1Cl)NC(c1ccc(F)cc1)CC2C(F)(F)F)N1CCCCC1 (centres undefined)	none
N=Nc1c(O)[nH]c2ccc(Br)cc12	none
Brc1ccccc1CN1CCN(Cc2ccco2)CC1	none
COc1ccc2nc(SCC(=O)Nc3ccc4c(c3)OCO4)[nH]c2c1	none
Cc1ccc(C(=O)CSC(=S)SC(C)(C)C)cc1	none
CCOC(=O)c1c(C)n(C)c2c1cc(O)c1ccccc12	none
CN(Cc1ccccc1)c1oc(COc2ccc(Cl)cc2)nc1C#N	none
Clc1ccc(CNc2nc3ccccc3n2CCN2CCCCC2)cc1	Dicer processing 3.2
O=C1NC(=S)S/C1=C\c1ccc([N+](=O)[O-])s1	none
O=C1N=C(c2ccccc2)C(C(=O)Nc2ccc(Br)cc2)=C1O	none
Cn1c(=O)c2c(nc(Cl)n2Cc2ccccc2F)n(C)c1=O	none
Cc1n[nH]c(C)c1Sc1nnnn1-c1ccccc1	none
CC(C)(C)NC(=O)C1C2CC3(Oc4ccc5ccccc5c42)N1c1ccccc1C3(C)C (centres undefined)	none
COc1ccccc1NC(=O)Nc1ccccc1OC	none
Clc1ccccc1CNc1nc2ccccc2n1CCN1CCOCC1	Dicer processing 6.5
COc1ccc(N=C2SCC(=O)N2CCc2ccc(OC)c(OC)c2)cc1	none
O=S(=O)(c1ccc2c(c1)Cc1cc(S(=O)(=O)N3CCOCC3)ccc1-2)N1CCOCC1	none
C=CCc1cccc(CNc2nc3ccccc3n2CC)c1O	Dicer processing 6.9
CC(=O)Nc1cc(N2CC(C)CC(C)C2)c(F)cc1[N+](=O)[O-] (centres undefined)	Dicer processing 28
N/C(=N\S(=O)(=O)c1cc(Cl)c(Oc2ccc([N+](=O)[O-])cc2Cl)c(Cl)c1)c1cccnc1	none
COc1ccc(S(=O)(=O)N2CCCN(S(=O)(=O)c3ccc(OC)cc3C)CC2)c(C)c1	Dicer processing 3.05
CNC(=O)Nc1cc(C)nn1C(C)(C)C	none
NC(=S)Nc1ccc(C2CCCCC2)cc1	none
COc1ccc(S(=O)(=O)N(C(=O)C(C)C)c2ccc3oc(=O)sc3c2)cc1OC	none
CCOC(=O)c1c(NC(=O)c2ccc(F)cc2)c2cc([N+](=O)[O-])ccc2n1C	none
CCOC(=O)C1CCN(S(=O)(=O)c2ccc(Br)cc2)CC1	none
